# From the supplement of paper PMC10105736
# A number with no mark means an inactive call.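 How the source made its calls: active = MAPPIT score above the 99th percentile of random reference set scores in the same batch; inactive = at or below it.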
# B1: Cyp12a4 (protein)
# chain: MLKVRSALSLIQSQKATLSLATQKRWQTNVATAEAREDSEWLQAKPFEQIPRLNMWALSMKMSMPGGKYKNMELMEMFEAMRQDYGDIFFMPGIMGNPPFLSTHNPQDFEVVFRNEGVWPNRPGNYTLLYHREEYRKDFYQGVMGVIPTQGKPWGDFRTVVNPVLMQPKNVRLYYKKMSQVNQEFVQRILELRDPDTLEAPDDFIDTINRWTLESVSVVALDKQLGLLKNSNKESEALKLFHYLDEFFIVSIDLEMKPSPWRYIKTPKLKRLMRALDGIQEVTLAYVDEAIERLDKEAKEGVVRPENEQSVLEKLLKVDRKVATVMAMDMLMAGVDTTSSTFTALLLCLAKNPEKQARLREEVMKVLPNKNSEFTEASMKNVPYLRACIKESQRLHPLIVGNARVLARDAVLSGYRVPAGTYVNIVPLNALTRDEYFPQASEFLPERWLRSPKDSESKCPANELKSTNPFVFLPFGFGPRMCVGKRIVEMELELGTARLIRNFNVEFNYPTENAFRSALINLPNIPLKFKFIDLPN
# B2: CG1307 (protein)
# chain: MGDKLLDPTQIINGLAVMLSFFVGYRYALKRGDAKDSVTEGAATPFSQESSVSSGSEASVSDKGYGGLNDNFKMVLVVRNDLKMGKGKIAAQCGHGAVGAYQRAVVRTPRLLRSWENCGCAKIAVRVESEAELMAIKKEAERQQLNTCLIRDAGRTQIEANSKTVLAVGPAAAADIDRVTGHLKLL
# B3: hpo (protein)
# chain: MSEPEVTSVVDMKSPNISSSCSFFKLKKLSEESLLQPPEKVFDIMYKLGEGSYGSVYKAVHKESSSIVAIKLVPVESDLHEIIKEISIMQQCDSPYVVRYYGSYFKQYDLWICMEYCGAGSVSDIMRLRKKTLTEDEIATILSDTLQGLVYLHLRRKIHRDIKAANILLNTEGYAKLADFGVAGQLTDTMAKRNTVIGTPFWMAPEVIEEIGYDCVADIWSLGITALEMAEGKPPYGEIHPMRAIFMIPQKPPPSFREPDRWSTEFIDFVSKCLVKEPDDRATATELLEHEFIRNAKHRSILKPMLEETCAIREQQRANRSFGGVLAASQAKSLATQENGMQQHITDNAFMEDPGTLVPEKFGEYQQSSASDATMIAHAEQGVDEGTLGPGGLRNLSKAAAPAAASSAASPLDMPAVDSGTMVELESNLGTMVINSDSDDSTTAKNNDDQKPRNRYRPQFLEHFDRKNAGDGRGDEKPIATEYSPAAAEQQQQQQQQQQQQQQDEQHLASGANDLNNWEHNMEMQFQQISAINQYGLQQHQQQQQVLMAYPLMNEQLIALNNQPNLLLSNAAPMGQQGIPAAAPAQPPPAYQNQHMHTQSHAYVEGEFEFLKFLTFDDLNQRLCNIDHEMELEIEQLNKKYNAKRQPIVDAMNAKRKRQQNINNNLIKI
# B4: Archease (protein)
# chain: MEVEFSRENFLLPEMKYEYLDHTADVQIHGWGSSLKEAFEQCGVAMFGYMTELDYVSVEQCFEIEAHGDDLESLLFHFLDELLFLFSAEPYLVCKKLEITKFDVENFEISCHCYGEPFELGKHPQGTEVKAITYSAMQIIQDVEASNYEVFVIIDI
# B5: l(2)gl (protein)
# chain: MLKFIRGKGQQPSADRHRLQKDLFAYRKTAQHGFPHKPSALAYDPVLKLMAIGTQTGALKVFGQPGVELYGQHTLLNNSASELNVQLLEWVYGTGRILSLTAANQLILWEPVGATLLPIKTLPFDGKLKKVSSLCCSLSKDLLWIGTEGGNIYQLDLHTFTIKEPVIYHDVVLEQVPPAYKLNPGAIESIRQLPNSPSKLLVAYNRGLCVLWDFESASVQRAYIAPGHGQSVGLTVNFEGSEFTWYHADGSYATWSIDNPEPPSNVNYVPYGPDPCKSINRLYKGKRRSNDVIVFSGGMPRSAYGDHNCVSVHASDGHKVCLDFTSKVIDFFVTFENNRDVAEVLVVLLEEELCAYDLTDPNICAIKAPYLHSVHASAVTCNYLASEVVQSVYESILRAGDEQDIDYSNISWPITGGTLPDNLEESVEEDATKLYEILLTGHEDGSVKFWDCTGVLLKPIYNFKTSSIFGSESDFRDDAAADMSAEQVDEGEPPFRKSGLFDPYSDDPRLAVKKIAFCPKTGQLIVGGTAGQIVIADFIDLPEKVSLKYISMNLVSDRDGFVWKGHDQLNVRSNLLDGEAIPTTERGVNISGVLQVLPPASITCMALEASWGLVSGGTAHGLVLFDFKNFVPVFHRCTLNPNDLTGAGEQLSRRKSFKKSLRESFRKLRKGRSTRTNQSNQVPTTLEARPVERQIEARCADDGLGSMVRCLLFAKTYVTNVNITSPTLWSATNASTVSVFLLHLPPAQTAATAVPSASGNAPPHMPRRISAQLAKEIQLKHRAPVVGISIFDQAGSPVDQLNAGENGSPPHRVLIASEEQFKVFSLPQLKPINKYKLTANEGARIRRIHFGSFSCRISPETLQSMHGCSPTKSTRSHGDGEADPNISGSLAVSRGDVYNETALICLTNMGDIMVLSVPELKRQLNAAAVRREDINGVSSLCFTNSGEALYMMSSSELQRIALATSRVVQPTGVVPVEPLENEESVLEENDAENNKETYACDEVVNTYEIKNPSGISICTRPAEENVGRNSVQQVNGVNISNSPNQANETISSSIGDITVDSVRDHLNMTTTTLCSINTEETIGRLSVLSTQTNKASTTVNMSEIPNINISNLEDLESKRNTTETSTSSVVIKSIITNISHEKTNGDNKIGTPKTAPEESQF
# B6: Csp (protein)
# chain: MSAPGMDKRKLSTSGDSLYEILGLPKTATGDDIKKTYRKLALKYHPDKNPDNVDAADKFKEVNRAHSILSNQTKRNIYDNYGSLGLYIAEQFGEENVNAYFVVTSPAVKAVVICCAVITGCCCCCCCCCCCNFCCGKFKPPVNESHDQYSHLNRPDGNREGNDMPTHLGQPPRLEDVDLDDVNLGAGGAPVTSQPREQAGGQPVFAMPPPSGAVGVNPFTGAPVAANENTSLNTTEQTTYTPDMVNQKY
# Tests used:
# Experiment in all cases: MAPPIT interaction score (arbitrary units); higher = stronger binary interaction signal, active = hit call of the paper
# [1] = target: RpL37A; details: MAPPIT configuration: N-N; pair source set: Curagen_high_conf
# [2] = target: RpLP2; details: MAPPIT configuration: N-N; pair source set: Finley_Y2H
# [3] = target: RpS20; details: MAPPIT configuration: N-N; pair source set: Curagen_low_conf
# [4] = target: hpo; details: pair source set: Lit-BM-16
# [5] = target: yki; details: pair source set: Lit-BM-16
# [6] = target: RpL35A; details: MAPPIT configuration: N-N; pair source set: Finley_Y2H
# [7] = target: RpS21; details: MAPPIT configuration: N-N; pair source set: DPIM
# [8] = target: RpS10b; details: MAPPIT configuration: N-N; pair source set: DPIM
# 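Further: HEK293T cells with Epo stimulation, STAT-responsive firefly luciferase reporter, fold induction versus unstimulated cells divided by the larger fold induction of two negative controls lacking either bait or prey.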
binder,measurement,setting,value
B1,MAPPIT interaction score,[1],-0.0129
B2,MAPPIT interaction score,[2],0.942
B3,MAPPIT interaction score,[3],2.67 (active)
same,MAPPIT interaction score,[4]; MAPPIT configuration: N-C,1.43
same,MAPPIT interaction score,[4]; MAPPIT configuration: N-N,-0.987
same,MAPPIT interaction score,[5]; MAPPIT configuration: N-C,-0.198
same,MAPPIT interaction score,[5]; MAPPIT configuration: N-N,-0.76
B4,MAPPIT interaction score,[6],-0.294
B5,MAPPIT interaction score,[7],0.14
B6,MAPPIT interaction score,[8],1.05
